Each structure is given as a SMILES string. The source made the active and inactive calls.

One experiment has as its target Albumin (Bos taurus) (UniProt P02769). Description: bovine serum albumin binders on microarray, profiling panel, artefact control for SMM control protein annotation, biochemical, small-molecule microarray, Alexa647 label, 635/667 nm fluorescence (AID 1118).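 Note: score merges 667 nm emission intensity and signal-to-noise per printed compound spot.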 As to conditions: BSA-A647 binding, fluorescence 635 nm, higher = more signal.
The nature of experiment [1]: small-molecule microarray binders of probe aXIP, primary screen, biochemical, NeuroSMM set, 635/667 nm fluorescence (AID 1119).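 Note: probe is the protein aXip251-270 applied at 1 µg/mL to compound-printed slides; binding of probe to printed compounds measured as 667 nm fluorescence plus signal to noise.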 As to conditions: higher = more signal, called active from +8 up or from −8 down.
Experiment [2] in a line: small-molecule binders of probe aNOTCH3, primary screen, biochemical, small-molecule microarray, 635/667 nm fluorescence (AID 1120).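 Note: probe is a biotin-tagged antibody raised against NOTCH3 rather than NOTCH3 protein; score merges spot fluorescence near 667 nm with spot signal to noise.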 The following applies: higher = more signal.
Experiment [3] can be described thus: small-molecule binders of probe aNOTCH2, primary screen, biochemical, small-molecule microarray, 635/667 nm fluorescence (AID 1121).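 Note: score merges feature fluorescence read at 667 nm with its signal to noise.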 As to conditions: higher = more signal.
In experiment [4] the target is Carbonic anhydrase 2 (Homo sapiens) (UniProt P00918). Description: CAII small-molecule binders, profiling panel, biochemical, small-molecule microarray, Alexa647-labelled CAII (AID 1122). As to conditions: CAII-A647 binding fluorescence, higher = more signal.
The nature of experiment [5]: COS7 lysate on small-molecule microarray, probe aHis, 635 nm (AID 1123).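 Note: z-score combines 667nm fluorescence intensity with signal-to-noise per printed compound spot.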 As to conditions: COS7 cell lysate, fluorescence, higher = more signal.
Experiment [6] is described as follows: compound binding in COS7 lysate, probe aLAP1, primary screen, cell lysate, small-molecule microarray (AID 1124).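 Note: lysate comes from COS7 cells expressing LAP1 and is applied at 0.3 µg/mL; score merges spot fluorescence near 667 nm with signal-to-noise over triplicate slides.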 As to conditions: probe aLAP1, fluorescence, higher = more signal.
For the next experiment, the system named is Sam68 (KHDRBS1). Description: Sam68 small-molecule binders, primary screen, biochemical, small-molecule microarray, 635 nm fluorescence (AID 1125).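 Note: score merges 667 nm channel intensity with signal to noise over triplicate slides.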 As to conditions: small-molecule microarray binding, higher = more signal.
Experiment [7] concerns Chordin-like protein 2 (CHRDL2). The experiment can be described thus: CHRDL2 small-molecule binders, primary screen, biochemical, small-molecule microarray, 635 nm fluorescence (AID 1126).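 Note: printed compound slides probed with Chrdl2 protein at 4 µg/mL for 1 h at 4 C; score merges 667 nm emission intensity with signal to noise over three replicate slides.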 The following applies: small-molecule microarray binding, fluorescence 635 nm; higher = more signal.
The target of experiment [8] is Concanavalin-A (Canavalia ensiformis) (UniProt P02866). The experiment can be described thus: ConA small-molecule binders, primary screen, artefact control for SMM control protein annotation, biochemical, small-molecule microarray, Alexa647 label, 635 nm (AID 1127).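 Note: z combines 667 nm emission intensity with signal-to-noise across three replicate slides.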 The following applies: ConA-A647 binding fluorescence, higher = more signal.
Sequence of Concanavalin-A (Canavalia ensiformis) (P02866 whole entry, looked up): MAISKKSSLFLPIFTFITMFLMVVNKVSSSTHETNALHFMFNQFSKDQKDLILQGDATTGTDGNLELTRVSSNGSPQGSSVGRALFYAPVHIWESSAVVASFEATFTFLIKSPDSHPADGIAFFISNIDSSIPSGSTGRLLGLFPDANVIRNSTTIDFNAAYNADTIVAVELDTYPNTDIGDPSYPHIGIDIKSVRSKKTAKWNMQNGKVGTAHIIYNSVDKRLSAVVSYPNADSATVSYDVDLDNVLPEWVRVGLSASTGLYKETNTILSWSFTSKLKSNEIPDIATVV

Sequence of Albumin (Bos taurus) (P02769 whole entry, looked up): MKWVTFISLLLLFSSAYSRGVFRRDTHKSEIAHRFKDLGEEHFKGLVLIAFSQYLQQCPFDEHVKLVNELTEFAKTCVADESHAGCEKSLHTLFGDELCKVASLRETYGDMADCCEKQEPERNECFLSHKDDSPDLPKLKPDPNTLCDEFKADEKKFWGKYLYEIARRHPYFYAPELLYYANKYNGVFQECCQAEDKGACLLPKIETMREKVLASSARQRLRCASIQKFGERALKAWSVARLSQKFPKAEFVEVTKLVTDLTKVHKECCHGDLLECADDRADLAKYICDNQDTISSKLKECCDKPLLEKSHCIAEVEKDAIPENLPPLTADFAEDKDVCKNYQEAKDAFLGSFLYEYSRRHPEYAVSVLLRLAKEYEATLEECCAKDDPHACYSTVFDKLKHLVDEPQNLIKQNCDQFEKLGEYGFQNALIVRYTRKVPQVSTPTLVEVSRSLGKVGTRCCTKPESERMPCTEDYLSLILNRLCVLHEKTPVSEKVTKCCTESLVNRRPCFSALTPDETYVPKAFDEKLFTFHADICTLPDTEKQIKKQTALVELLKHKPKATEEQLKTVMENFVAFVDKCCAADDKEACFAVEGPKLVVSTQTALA

In the case of `CCN(CC)c1ccc(N2CC=CC34O[C@@H]5/C=C\CCCOC(=O)C5[C@H]3C(=O)N(CCO)[C@@H]4C2=O)cc1` (stereo not given in full), the composite z-score with Albumin (Bos taurus) is -0.633; in experiment [2] it was -0.299; in experiment [3], -0.14; in experiment [4] it was 0.78; in experiment [5], 0.534; in experiment [6], 0.485. The composite z-score with Sam68 (KHDRBS1) was -0.526; in [7] it was -1.39; in [8], -0.362. Further, the composite Z-score in [1] was 0.858 (inactive).
`CCCCCN1CC=CC23O[C@@H]4/C=C\CCCOC(=O)C4[C@H]2C(=O)N(C(CO)C(C)C)[C@@H]3C1=O` (stereo not given in full): the composite z-score in the experiment with Albumin (Bos taurus) was 1; in [2], -0.139; in [3], -0.14; in experiment [4], 0.819; in [5], -0.168; in [6], -0.12. Besides, the composite z-score is -0.656 in the experiment on Sam68 (KHDRBS1), -0.718 in [7] and -0.574 in experiment [8]. Further, the composite Z-score in experiment [1] is 0.586 (inactive).
As to `COCCOC(=O)N1C(=O)[C@@]2(c3cc(C#CCCO)ccc31)[C@H](C(=O)N1CCN(c3ncccn3)CC1)[C@H]1C(=O)O[C@H](c3ccccc3)[C@H](c3ccccc3)N1[C@@H]2c1ccccc1OCCO`, the composite z-score with Albumin (Bos taurus) is 0.922; in experiment [2] it was 0.195; in experiment [3], -0.134; in [4], 0.582; in [5], 1.76; in experiment [6], 0.186. Also, the composite z-score in the experiment with Sam68 (KHDRBS1) came out at 1.31; in [7], 0.207; in experiment [8] it was 1.14. The composite Z-score in experiment [1] was -0.07 (inactive).
Regarding `COCCCN1C(=O)[C@@]2(Cc3ccccc31)c1ccccc1C(=O)N(Cc1ccccc1C(F)(F)F)[C@H]2c1ccc(CO)cc1`, the composite z-score in the experiment with Albumin (Bos taurus) is -0.857; in [2], -0.401; in [3], 0.402; in experiment [4], 0.138; in experiment [5], -0.176; in [6], -0.395. For the same molecule, the composite z-score was determined as 1 with Sam68 (KHDRBS1), 1.09 in experiment [7] and 0.961 in experiment [8]. For the same molecule, the composite Z-score in experiment [1] was 0.225 (inactive).
Take `O=C1OCCC=C[C@H]2OC34C=CCN(CCN5CCOCC5)C(=O)[C@H]3N(CCCCCCO)C(=O)[C@@H]4C12` (stereo not given in full): the composite z-score was -0.274 in the experiment with Albumin (Bos taurus); -0.274 in [2]; -0.167 in experiment [3]; 0.844 in experiment [4]; 0.1 in experiment [5]; 0.133 in experiment [6]. Moreover, the composite z-score in the experiment on Sam68 (KHDRBS1) was -0.614; in experiment [7] it was -0.592; in experiment [8] it was 0.0309. Besides, the composite Z-score in [1] is 1 (inactive).
In the case of `C=C/C=C/[C@H]1C(=C)CN([C@@H](Cc2ccccc2)C(=O)OC)[C@@H]1[C@H](O)Cc1ccccc1`, the composite z-score with Albumin (Bos taurus) is -0.668; in experiment [2], -0.235; in experiment [3], -0.195; in [4], -0.174; in [5], 0.25; in experiment [6], 0.161. Further, the composite z-score was -0.24 in the experiment with Sam68 (KHDRBS1), -0.0454 in experiment [7] and -0.243 in experiment [8]. The composite Z-score in [1] was -0.624 (inactive).
As to `COc1ccc(C(O)C2C=CC3C(=O)NC(=O)C3N2Nc2ccccn2)cc1` (stereo not given), the composite z-score is -0.131 with Albumin (Bos taurus); 0.0256 in experiment [2]; 0.0308 in experiment [3]; 0.482 in [4]; 1.39 in experiment [5]; 0.348 in [6]. Besides, the composite z-score in the experiment on Sam68 (KHDRBS1) was -0.183; in experiment [7] it was 1; in experiment [8], -0.0999. The composite Z-score in experiment [1] was 0.841 (inactive).
`CCN(CC)c1ccc(N2CC=CC34O[C@@H]5/C=C\CCC(C)OC(=O)C5[C@H]3C(=O)N(C(CO)C(C)C)[C@@H]4C2=O)cc1` (stereo not given in full): the composite z-score was -0.451 in the experiment with Albumin (Bos taurus); -0.222 in [2]; -0.175 in experiment [3]; 0.894 in experiment [4]; 0.595 in [5]; -0.387 in experiment [6]. The composite z-score is 0.213 with Sam68 (KHDRBS1), -0.263 in experiment [7] and -1.77 in experiment [8]. In addition, in [1], the composite Z-score was 0.211 (inactive).
`CCOC(=O)C[C@H]1[C@H](OC(=O)Cc2ccc3c(c2)OCO3)[C@@H](NC(=O)c2ccc(-c3ccccc3)cc2)c2cc(OCCCO)ccc2N1C(=O)Cc1ccc(OC)cc1`: the composite z-score with Albumin (Bos taurus) was determined as 0.641; in experiment [2] it was 0.121; in [3], 0.0126; in experiment [4] it was 0.0713; in [5], 0.365; in experiment [6], 0.597. The composite z-score in the experiment on Sam68 (KHDRBS1) came to 0.843; in experiment [7], 0.236; in experiment [8], 0.152. For the same molecule, the composite Z-score in experiment [1] was 0.0844 (inactive).
Regarding `COCCOC(=O)N1C(=O)[C@@]2(c3ccccc31)[C@H](c1ccc(O)cc1)N1[C@H](c3ccccc3)[C@H](c3ccccc3)OC(=O)[C@H]1[C@@H]2C(=O)NC[C@H](O)c1ccccc1`, the composite z-score is 0.827 in the experiment with Albumin (Bos taurus); 0.0888 in [2]; -0.0513 in experiment [3]; 0.756 in experiment [4]; 1.79 in experiment [5]; 0.506 in experiment [6]. The composite z-score with Sam68 (KHDRBS1) is 1.07; in [7] it was -1.04; in experiment [8] it was 0.291. Further, the composite Z-score in experiment [1] was 0.442 (inactive).
In the case of `CC(C)C[C@@H]1NC(=O)[C@H]2C[C@@H](C(=O)NCCCCCCN(C)C)[C@@H](c3ccc(O)cc3)N2C1=O`, the composite z-score in the experiment with Albumin (Bos taurus) is -0.581; in experiment [2], 0.0293; in experiment [3], -0.112; in experiment [4], 0.479; in experiment [5], 2.03; in experiment [6] it was 0.588. Further, the composite z-score in the experiment with Sam68 (KHDRBS1) was found to be 1.32; in [7], 1.29; in experiment [8], 1.17. The composite Z-score in experiment [1] is 0.531 (inactive).
Consider `CCCCCC1=C2CNC(CCC)(C(=O)OC)C=C2C(C)C1=O` (stereo not given), for which the composite z-score with Albumin (Bos taurus) came out at 0.912; in experiment [2], 0.227; in experiment [3], 0.153; in experiment [4] it was 0.698; in [5], 1.61; in experiment [6], 0.448. Also, the composite z-score with Sam68 (KHDRBS1) is 0.273; in experiment [7], -0.723; in [8], 0.236. Besides, the composite Z-score in [1] is 0.956 (inactive).
Take `CN1C(=O)C2C=CC(C(O)c3ccccc3)N(Nc3ccccc3)C2C1=O` (stereo not given): the composite z-score is 0.761 with Albumin (Bos taurus); -0.128 in experiment [2]; -0.0543 in experiment [3]; 0.78 in experiment [4]; 2.45 in experiment [5]; 0.119 in experiment [6]. In addition, the composite z-score with Sam68 (KHDRBS1) is -0.0508; in experiment [7], -1.02; in experiment [8], 0.142. The composite Z-score in [1] was 0.131 (inactive).
Take `Cc1ccc(S[C@]2(C(=O)NCC(C)C)CC(=O)N(Cc3cc(C(F)(F)F)cc(C(F)(F)F)c3)[C@@H]2c2ccc(CO)cc2I)cc1`: the composite z-score with Albumin (Bos taurus) was 0.0274; in experiment [2], -0.188; in [3], -0.0415; in experiment [4], 0.89; in [5], 0.234; in [6] it was 0.77. Moreover, the composite z-score in the experiment with Sam68 (KHDRBS1) was -0.47; in [7] it was -1.76; in experiment [8], -1.39. Also, the composite Z-score in experiment [1] was 0.786 (inactive).
On to `COC(=O)c1c(CC[C@@H](CO)NC(=O)N2CCC[C@H]2Cn2cc(-c3ccccn3)nn2)oc(C(C)=O)c1C(=O)OC`, for which the composite z-score was 0.453 with Albumin (Bos taurus); -0.118 in experiment [2]; -0.171 in [3]; 0.428 in experiment [4]; 0.043 in experiment [5]; 0.274 in experiment [6]. For the same molecule, the figures for the composite z-score (in the experiment with Sam68 (KHDRBS1); in [7]; in [8]) were 0.882, -0.394 and 0.419, respectively. For the same molecule, the composite Z-score in experiment [1] was 0.294 (inactive).
`Cc1ccc(S[C@]2(C(=O)NCC(F)(F)F)CC(=O)N(C(C)C)[C@@H]2c2ccc(CO)cc2I)cc1`: the composite z-score was -0.667 with Albumin (Bos taurus); -0.276 in experiment [2]; -0.0557 in experiment [3]; 0.742 in experiment [4]; 0.506 in [5]; 0.106 in experiment [6]. For the same molecule, the composite z-score in the experiment on Sam68 (KHDRBS1) was -0.749; in experiment [7], -0.445; in experiment [8], -0.967. The composite Z-score in experiment [1] was 0.314 (inactive).

The record behind these values is PubChem BioAssay.
